# “And” between values parts separate entries of the source, which are not always exact repeats. Identical values can stand only once. A structure can be active in one record and inactive in another. The source made the active and inactive calls. How the source made its calls: active means hit-call score of the fitted dose curve at least 0.9, where 1 is the maximum; inactive means score below 0.9.
# Read-out: Interleukin-8 (IL8), CXCL8 (gene 3576)
# Test: BSK_SAg_IL8: BioMAP Diversity Plus: SAg Assay for Interleukin-8 (IL8) Biomarker Activity (AID 2283094)
# Conditions: primary human HUVEC with PBMC; actives raise or lower the signal
# Method in brief: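 Human umbilical vein endothelial cells co-cultured with peripheral blood mononuclear cells; IL-8 measured by ELISA 24 h after chemical dosing. Bidirectional concentration-response fitting used DMSO as negative control and activity baseline.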
SMILES,outcome,AC50
CCCCCCCC(=O)O,inactive,
OC1CCC(C2CCCCC2)CC1 (stereo not given),inactive,
CC(C)CCCCCCOC(=O)CCCCC(=O)OCCCCCCC(C)C,inactive,
CCCCOCCO,inactive,
OC1CCCCC1,inactive,
CCCCCCCCC(=O)O,inactive,
OCCC(F)(F)C(F)(F)C(F)(F)C(F)(F)C(F)(F)C(F)(F)C(F)(F)C(F)(F)F,inactive,41.5 µM (active) and 24.6 µM (active)
Oc1cccc(O)c1,inactive,
c1ccc2cc3c(ccc4ccccc43)cc2c1,inactive,
NCC(F)(F)C(F)(F)C(F)(F)C(F)(F)C(F)(F)C(F)(F)C(F)(F)F,inactive,
O=c1c(-c2ccc(O)cc2)coc2cc(O)ccc12,inactive,
CCc1ccc(CCOc2ccc(CC3SC(=O)NC3=O)cc2)nc1 (stereo not given),inactive,
CCC(C)(C)C1CCC(O)CC1 (stereo not given),inactive,
CN1CCN(c2ccccc2/C=C2\SCCN(c3ccc(Cl)c(Cl)c3)C2=O)CC1,,20 µM (active)
CN(C)C=O,inactive,
CCCCCCCCCCCCN1CCCC1=O,,20 µM (active)

SMILES,outcome,AC50
CCCCCCC(=O)O,inactive,
OCCC(F)(F)C(F)(F)C(F)(F)C(F)(F)C(F)(F)C(F)(F)F,inactive,46.1 µM (active)
C=C(C)C(=O)OCCC(F)(F)C(F)(F)C(F)(F)C(F)(F)C(F)(F)C(F)(F)F,inactive,
COCC(C)O (stereo not given),inactive,
CCOC(=O)CC(O)(CC(=O)OCC)C(=O)OCC,inactive,
Cc1cc(CCN2CCN(c3nsc4ccccc34)CC2)cc2c1NC(=O)CC2(C)C,,20 µM (active)
CC(C)(C)c1cccc(C(C)(C)C)c1O,inactive,
CC(C)(C)c1cc(C(C)(C)C)c(O)c(C(C)(C)C)c1,inactive,
CN1CCC[C@H]1c1cccnc1,inactive,
CCc1nn(C2CCCCC2)c2cc(C3(C#N)CCC(C(=O)O)CC3)ccc12 (stereo not given),,2.73 µM (active)
C[C@@H]1C[C@H]2[C@@H]3CCC4=CC(=O)C=C[C@]4(C)[C@@]3(F)[C@@H](O)C[C@]2(C)[C@@]1(O)C(=O)COP(=O)(O)O,inactive,6.07 µM (active)
CC[C@H](c1ccc(O)cc1)[C@@H](CC)c1ccc(O)cc1,,20.2 µM (active)
CC(=O)CC(C)(C)O,inactive,
CCCCC(CC)COC(=O)CCCCC(=O)OCC(CC)CCCC (stereo not given),inactive,
CC(C)(C)CC(C)(C)c1ccc(O)c(-n2nc3ccccc3n2)c1,inactive,
c1ccc2c(c1)ccc1ccccc12,inactive,

# Read-out: not listed separately
# Test: BSK_SAg_Proliferation: Cell Proliferation Assessment in the BioMAP Diversity Plus: SAg Assay (AID 2283095);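 further: relative cell number as total protein by SRB absorbance in sub-confluent culture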
# Conditions: primary human HUVEC with PBMC
# Method in brief: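 Human umbilical vein endothelial cells co-cultured with peripheral blood mononuclear cells; total protein measured by sulforhodamine B staining (0.1% SRB after 10% TCA fixation), absorbance at 560 nm, at 96 h. Bidirectional fit against DMSO baseline.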
SMILES,outcome,AC50
CCCCCCCC(=O)O,inactive,
OC1CCC(C2CCCCC2)CC1 (stereo not given),inactive,
CC(C)CCCCCCOC(=O)CCCCC(=O)OCCCCCCC(C)C,inactive,
CCCCOCCO,inactive,
OC1CCCCC1,inactive,
CCCCCCCCC(=O)O,inactive,
OCCC(F)(F)C(F)(F)C(F)(F)C(F)(F)C(F)(F)C(F)(F)C(F)(F)C(F)(F)F,,20 µM (active) and 14.1 µM (active) and 10.9 µM (active)
Oc1cccc(O)c1,inactive,
c1ccc2cc3c(ccc4ccccc43)cc2c1,inactive,
NCC(F)(F)C(F)(F)C(F)(F)C(F)(F)C(F)(F)C(F)(F)C(F)(F)F,inactive,43.6 µM (active)
O=c1c(-c2ccc(O)cc2)coc2cc(O)ccc12,,20 µM (active)
CCc1ccc(CCOc2ccc(CC3SC(=O)NC3=O)cc2)nc1 (stereo not given),,7.06 µM (active)
CCC(C)(C)C1CCC(O)CC1 (stereo not given),inactive,
CN1CCN(c2ccccc2/C=C2\SCCN(c3ccc(Cl)c(Cl)c3)C2=O)CC1,,6.38 µM (active)
CN(C)C=O,inactive,
CCCCCCCCCCCCN1CCCC1=O,,36.3 µM (active)

SMILES,outcome,AC50
CCCCCCC(=O)O,inactive,
OCCC(F)(F)C(F)(F)C(F)(F)C(F)(F)C(F)(F)C(F)(F)F,inactive,49.8 µM (active) and 50.9 µM (active)
C=C(C)C(=O)OCCC(F)(F)C(F)(F)C(F)(F)C(F)(F)C(F)(F)C(F)(F)F,inactive,11.2 µM (active)
COCC(C)O (stereo not given),inactive,
CCOC(=O)CC(O)(CC(=O)OCC)C(=O)OCC,inactive,
Cc1cc(CCN2CCN(c3nsc4ccccc34)CC2)cc2c1NC(=O)CC2(C)C,,8.05 µM (active)
CC(C)(C)c1cccc(C(C)(C)C)c1O,inactive,
CC(C)(C)c1cc(C(C)(C)C)c(O)c(C(C)(C)C)c1,inactive,
CN1CCC[C@H]1c1cccnc1,inactive,
CCc1nn(C2CCCCC2)c2cc(C3(C#N)CCC(C(=O)O)CC3)ccc12 (stereo not given),,12.5 µM (active)
C[C@@H]1C[C@H]2[C@@H]3CCC4=CC(=O)C=C[C@]4(C)[C@@]3(F)[C@@H](O)C[C@]2(C)[C@@]1(O)C(=O)COP(=O)(O)O,inactive,
CC[C@H](c1ccc(O)cc1)[C@@H](CC)c1ccc(O)cc1,,19.2 µM (active)
CC(=O)CC(C)(C)O,inactive,
CCCCC(CC)COC(=O)CCCCC(=O)OCC(CC)CCCC (stereo not given),inactive,
CC(C)(C)CC(C)(C)c1ccc(O)c(-n2nc3ccccc3n2)c1,inactive,
c1ccc2c(c1)ccc1ccccc12,inactive,
